What all share (assay): glycan array binding signal (z-score within array); higher = stronger binding
Conditions in all cases: glycan notation: IUPAC condensed, linker removed

The target of assay [1] is Fuc(a1-3)[Gal(b1-4)]GlcNAc. In outline:
(§1)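 Negative Z-scores can be read as non-binding. The Z-score is calculated within each array and then averaged across arrays of one protein sequence at different concentrations or buffers and across linkers. Arrays, 3228 in all, were curated from the Consortium for Functional Glycomics database and kept only where the protein sequence was available.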

Assay [2] addresses Fuc(a1-3)[Gal3S(b1-4)]GlcNAc. In outline: as §1
The next assay deals with Gal(a1-2)Gal. In outline:
as §1

The target in the next assay is Gal(b1-2)Gal. In short, it runs like this: as §1
The target in assay [3] is Gal3S(b1-3)[Fuc(a1-4)]GlcNAc. In outline:
as §1

The next assay deals with Glc(b1-4)Glc. In outline:
as §1

The target of assay [4] is GlcNAc(a1-6)Gal(b1-4)GlcNAc. In short, it runs like this: as §1
The target of another assay is GlcNAc(b1-3)GalNAc. In short, it runs like this:
as §1

Assay [5] has as its target GlcNAc(b1-4)[GlcNAc(b1-6)]GalNAc. In short, it runs like this: as §1
In assay [6] the target is Man(a1-2)Man(a1-2)Man(a1-3)[Man(a1-2)Man(a1-3)[Man(a1-2)Man(a1-6)]Man(a1-6)]Man(b1-4)GlcNAc(b1-4)GlcNAc. In outline: as §1
Assay [7] concerns the target Man(a1-2)Man(a1-2)Man(a1-3)[Man(a1-2)Man(a1-6)[Man(a1-3)]Man(a1-6)]Man(b1-4)GlcNAc(b1-4)GlcNAc. In short, it runs like this:
as §1

The target of assay [8] is Man(a1-2)Man(a1-3)[Man(a1-6)]Man(a1-6)[Man(a1-2)Man(a1-3)]Man(b1-4)GlcNAc(b1-4)GlcNAc. In short, it runs like this: as §1
Assay [9] addresses Man(a1-3)[Man(a1-6)]Man(a1-6)[Man(a1-3)]Man(b1-4)GlcNAc(b1-4)GlcNAc. In outline: as §1
Assay [10] concerns the target Man(a1-3)[Man(a1-6)]Man(b1-4)GlcNAc(b1-4)GlcNAc. In outline:
as §1

For assay [11], the target named is Neu5Ac(a2-3)Gal(b1-3)[Fuc(a1-4)]GlcNAc. In short, it runs like this:
as §1

Assay [12] addresses Neu5Ac(a2-3)[GalNAc(b1-4)]Gal(b1-4)Glc. In short, it runs like this: as §1
The target of assay [13] is Neu5Ac(a2-6)GalNAc(b1-4)GlcNAc. In short, it runs like this:
as §1

Assay [14] concerns the target Neu5Ac(a2-8)Neu5Ac(a2-3)[GalNAc(b1-4)]Gal(b1-4)Glc. In short, it runs like this: as §1
Assay [15] has as its target Fuc(a1-2)[GalNAc(a1-4)]Gal(b1-4)GlcNAc. In outline:
as §1

A further assay deals with Gal(a1-4)Gal(b1-4)GlcNAc. In outline: as §1
The target of assay [16] is Gal(b1-3)GlcNAc(b1-3)Gal(b1-4)Glc. In outline: as §1
The target of assay [17] is Gal(b1-4)GlcNAc(b1-3)GalNAc. In short, it runs like this: as §1
The target in assay [18] is Gal(b1-4)GlcNAc(b1-6)[Gal(b1-3)]GalNAc. In outline: as §1
In the next assay the target is Gal3S(b1-4)Glc. In outline:
as §1

A further assay deals with GalNAc(b1-4)GlcNAc. In outline: as §1
For assay [19], the target named is GlcNAc(b1-2)Gal(b1-3)GalNAc. In short, it runs like this: as §1
Assay [20] deals with GlcNAc(b1-4)GlcNAc(b1-4)GlcNAc. In outline: as §1
The target of assay [21] is Neu5Ac(a2-3)Gal(b1-3)[Neu5Ac(a2-3)Gal(b1-4)]GlcNAc. In short, it runs like this:
as §1

For assay [22], the target named is Neu5Ac(a2-6)Gal(b1-4)GlcNAc(b1-3)Gal(b1-4)GlcNAc. In short, it runs like this: as §1
Assay [23] concerns the target Neu5Gc(a2-3)Gal(b1-3)GlcNAc. In outline: as §1

This excerpt belongs to a sample that is enriched for the strongest signals.

B1: FBG2 (Homo sapiens), Q9NRD1 (protein)
chain: MDAPHSKAALDSINELPENILLELFTHVPARQLLLNCRLVCSLWRDLIDLMTLWKRKCLREGFITKDWDQPVADWKIFYFLRSLHRNLLRNPCAEEDMFAWQIDFNGGDRWKVESLPGAHGTDFPDPKVKKYFVTSYEMCLKSQLVDLVAEGYWEELLDTFRPDIVVKDWFAARADCGCTYQLKVQLASADYFVLASFEPPPVTIQQWNNATWTEVSYTFSDYPRGVRYILFQHGGRDTQYWAGWYGPRVTNSSIVVSPKMTRNQASSEAQPGQKHGQEEAAQSPYRAVVQIFPPPVTIQQWNNATWTEVSYTFSDYPRGVRYILFQHGGRDTQYWAGWYGPRVTNSSIVVSPKMTRNQASSEAQPGQKHGQEEAAQSPYRAVVQI
On to B1, for which the “glycan array binding signal (z-score)” value was -0.537 in [1]; -0.236 in assay [2]; -0.526 in the assay with Gal(a1-2)Gal; -0.363 in the assay with Gal(b1-2)Gal; 1.01 in [3]; -0.116 with Glc(b1-4)Glc. Besides, the “glycan array binding signal (z-score)” value is -0.895 in [4]; -0.923 with GlcNAc(b1-3)GalNAc; -0.787 in assay [5]; 3.27 in assay [6]; 3.69 in [7]; 3.61 in [8]. For the same molecule, the “glycan array binding signal (z-score)” value in assay [9] is 4.08; in assay [10], 3.91; in assay [11], -0.752; in assay [12] it was -0.116; in assay [13], -0.582; in assay [14], -0.018.

B2: CGL3 (Coprinopsis cinerea) (protein)
chain: MGHHHHHHHHSGFHILRLESTVDLSEPLKDNGIIVFQSDKLDLEPSPNLGPTGIDNTNVNLINAKGDVLLHIGIRRRENAFVFNSIPYGESRGPEERIPLEGTFGDRRDPSITVFDHPDRYQIMIDYKTVYYYKKRLEGRCEKVSYKINEGQTPPFSDVLGVTVLYFANVMPRAN
With B2, the “glycan array binding signal (z-score)” value in assay [15] is -0.216; in the assay with Gal(a1-4)Gal(b1-4)GlcNAc, -0.049; in assay [16] it was 2.51; in assay [17] it was -0.201; in assay [18], -0.193; with Gal3S(b1-4)Glc it was 0.022. The “glycan array binding signal (z-score)” value is 6.64 with GalNAc(b1-4)GlcNAc; -0.197 in [19]; 8.4 in assay [20]; -0.222 in assay [21]; -0.21 in assay [22]; -0.128 in [14]. Further, the “glycan array binding signal (z-score)” value in assay [23] was -0.191.

(Values after the supplement of paper PMC8728848.)
